Compounds with a hit are over-represented: about 9.4% of the library has one in this group of screens.
Pf growth 48h = P. falciparum growth inhibition at 48 hours (one generation) | P. falciparum luciferase growth in erythrocytes, 48 h | Potency, µM (titrated, usually from 28.7 µM), for the others: top-dose activity change, negative = inhibition, most hits filed as inhibitors | 310,000 tested, 5.9% active | AID 504832; also: % is scaled to controls: 0 for no effect and ±100 for the full control effect
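Compounds are pin-transferred into medium, infected erythrocytes (2% hematocrit, 0.1% parasitemia final) are added, and plates sit one parasite generation at 37 C in 5% CO2. Detection reagent is then added and luminescence measured.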
SARS PLpro yeast = inhibitors of SARS-CoV papain-like protease in yeast; S. cerevisiae expressing SARS-CoV PLpro, growth rescue; Potency, µM (doses to about 32.9 µM), inactives show at the highest dose activity, positive = growth rescue, most hits filed as activators; 330,000 tested, 0.19% active; AID 485353; calls by dose curve; also: 0% is about no effect; nearly all actives have a fitted effect of over 55% in size
Pf growth 96h = inhibits malaria parasite growth, 96 h | P. falciparum luciferase reporter growth, 96 h | Potency, µM (series often up to 28.7 µM), inactives show at the top dose activity change, negative = inhibition, most hits filed as inhibitors | AID 504834 | 320,000 tested, 6.9% active; also: % is scaled to controls: 0 for no effect and ±100 for the full control effect
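P. falciparum expressing integrated firefly luciferase, in erythrocytes at 2% hematocrit, 0.05% parasitemia, incubated with compounds 96 h at 37 C, 5% CO2. Growth inhibition read as loss of luminescence; two-generation exposure targets delayed-death apicoplast inhibitors.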
AMA1 RON2 block = disrupts binding of P. falciparum AMA1 to RON2 | AlphaScreen AMA1-biotinylated RON2 peptide binding | Potency, µM (doses to about 58.2 µM), for the others: top-dose activity change, negative = inhibition, hits mostly inhibitors | 360,000 tested, 0.2% active | AID 720542;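 also: 0% = vehicle wells and -100% = peptide control; nearly all actives have a fitted effect of over 45% in size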
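AMA1 (3D7) with his tag at 25 nM final met compounds first, then biotinylated RON2 peptide at 25 nM; detection used donor plus acceptor beads, 10 µg/mL apiece, read by AlphaScreen after 30 min at room temperature.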
* hit, by the source's call; i = inactive; ? = inconclusive; / = not tested or not shown; [ ] = dose if it differs, or a comment. Unless noted, calls follow the shape of the dose curve; as a rule, active = well fitted curve in the direction sought with a large enough effect; inconclusive = small, poorly fitted or top-dose-only effect, or another doubt; inactive = no such curve, though single readings can be large; an effect the other way counts as inactive or inconclusive. Potency is read from the fitted curve at half-maximal effect.

SMILES | Pf growth 48h | SARS PLpro yeast | Pf growth 96h | AMA1 RON2 block
CCN(CC)c1c2c(c(C#N)c3nc4ccccc4n13)CCC2 | ? | 7.5% | ? | 29.0%
CCC(C(=O)Nc1nccs1)c1ccccc1 (stereo not given) | ? | 3.0% | -20.0% | -18.8%
COCCCC1CCN(C(=O)C2CCC(=O)N(CC3CCCCC3)C2)CC1 (stereo not given) | 2.0% | 3.6% | 1.47µM* | 11.5%
O=C(Nc1cc(Cl)c(O)c(Cl)c1)C1CCCO1 (stereo not given) | / | 14.9% | ? | 5.6%
Cc1ccc(C(=O)Nc2nccc(C)n2)cc1 | 84.1% | -1.4% | 84.5% | 5.2%
Cc1cc(C)n2nc(SCC(=O)N(Cc3ccccc3)C3CCS(=O)(=O)C3)nc2n1 (stereo not given) | -19.0% | 0.3% | -1.8% | 1.0%
c1ccc(OCc2nnc3n2CCCCC3)cc1 | 14.7% | 0.9% | 38.0% | -20.6%
COc1ccccc1CNCC(=O)Nc1ccc(N(C)C)cc1 | 108.6% | -2.2% | 100.4% | ?
Cc1cc(/C=C(\C#N)C(=O)Nc2ccccc2)c(C)n1-c1ccc2c(c1)OCO2 | 11.7µM* | -0.5% | ? | -1.5%
CNCc1c(OCc2ccccc2)ccc2ccccc12 | ? | -8.9% | ? | 6.7%
CN(C)CCN(C(=O)c1ccc2c(c1)CCCC2)c1nc2c(F)cccc2s1 | 6.7% | ? | -25.3% | -20.0%
O=[N+]([O-])c1cccnc1N1CCN(c2ccccc2F)CC1 | i | 0.9% | 37.4% | ?
O=C1CC(c2ccc(O)c(O)c2)Oc2c1ccc(O)c2O (stereo not given) | ? | 1.8% | 2.08µM* | ?
COc1cc2c3c(c1OC)C1(C=CC(=O)C=C1)CC3N(C(=O)CCC(=O)O)CC2 (stereo not given) | 2.08µM* | 1.3% | -25.8% | -14.4%
Cc1sc2nc(-c3cccs3)nc(N3CCCN(C)CC3)c2c1C | 10.4µM* | -2.6% | ? | /
CC(C)CC(=O)Nc1ccc2c(c1)nc(CCN1CCCCC1)n2C | ? | 2.3% | 13.1µM* | -8.5%
Cc1cc(C)c(NC(=O)/C(=C/c2ccco2)c2ccccc2)c(C)c1 | / | 7.1% | ? | -2.8%
CC(C)CN1CCN(CCCc2ccccc2)C(CCO)C1 (stereo not given) | ? | -3.4% | 9.28µM* | 5.0%
COc1ccc(CC(=O)N2CCc3ccccc3C2)cc1 | 11.7% | 1.4% | 8.28µM* | 14.1%
COc1cc2nc(SCC(N)=O)n(CCC3=CCCCC3)c(=O)c2cc1OC | -12.1% | -0.3% | 13.1µM* | -1.2%
COc1ccc(/C=N\NC(=O)c2cc(O)c(O)c(O)c2)cc1COc1ccc(C(=O)OCC(C)C)cc1 | 2.94µM* | 4.9% | ? | 47.4%
CCCn1c(/N=C/c2c[nH]c3ccccc23)nc2ccccc21 | 32.5% | -6.0% | 32.8% | -8.3%
COc1cc2c(C(=O)N3CCN(C)CC3)c(C)n(-c3ccccc3)c2cc1Br | 4.65µM* | 1.1% | 1.47µM* | 1.9%
N#CC(C#N)=Cc1cccnc1 | -1.3% | -0.5% | 6.0% | 14.1%
CC(C)CC(NC(=O)c1ccccc1)C(=O)OCC(=O)Nc1ccc(Br)cn1 (stereo not given) | 26.8% | -10.0% | 30.9% | -3.0%
SMILES | Pf growth 48h | SARS PLpro yeast | Pf growth 96h | AMA1 RON2 block
Cc1ccc(Cc2cnc(N3C(=N)SC(c4ccccc4)C3=O)s2)cc1 (stereo not given) | 5.3% | 8.0% | 9.28µM* | 43.9%
CCOc1ccc(NC(=O)CN(C)C(=O)C2CCN(c3ncnc4sc(C)c(C)c34)CC2)cc1OCC | ? | 8.1% | ? | 10.6%
O=c1cc(CO)oc(C(Nc2ccccn2)c2cccc(F)c2)c1O (stereo not given) | 1.4% | 1.2% | 1.0% | 0.9%
COc1ccccc1C(=O)NC(=O)COC(=O)c1ccc(Br)o1 | ? | -1.2% | 27.7% | 3.0%
O=C(NC(=S)Nc1ccc(CN2CCOCC2)cc1)c1ccc(-c2ccc(Br)cc2)o1 | 13.1µM* | 0.6% | ? | 2.7%
COc1cc(C(=O)Nc2cccc(C)n2)ccc1OCC(=O)N1CCOCC1 | 18.1% | 0.9% | -17.4% | 3.2%
COC(=O)CSc1n[nH]c(-c2cccnc2)n1 | 9.2% | 4.8% | / | 5.8%
CCOC(=O)C1CCN(S(=O)(=O)c2ccc3c(c2)CC(=O)N3C)CC1 | 2.08µM* | 2.9% | -5.5% | -12.0%
Cc1oc(S(=O)(=O)N2CCCCC2)cc1NC(=O)Nc1ccc(F)cc1 | ? | -0.5% | 5.86µM* | -1.5%
COc1cc(-c2cc(C(=O)Nc3ccncc3)c3ccccc3n2)cc(OC)c1OC | 8.28µM* | -1.2% | 4.15µM* | 4.8%
CCCCCCCCCCCC(CC1OC(=O)C1CCCCCC)OC(=O)C(CC(C)C)NC=O (stereo not given) | 1.07µM* | / | 1.51µM* | /
Cc1ccc(C)c(-c2nnc(NC(=O)c3ccc([N+](=O)[O-])o3)o2)c1 | 9.28µM* | -26.8% | 9.28µM* | 27.6%
CCOC(=O)C(C)n1cnc2c(nnn2Cc2ccc(C)cc2)c1=O (stereo not given) | -7.3% | -0.3% | 5.0% | 11.9%
COc1cccc(NC(=O)COC(=O)c2ccccc2F)c1 | 8.9% | -2.6% | -13.9% | -0.9%
COCCN(CC(=O)Nc1ccccc1C(F)(F)F)C(=O)/C=C/c1ccc2ccccc2n1 | ? | 14.2% | 14.7µM* | -0.8%
COc1ccc2ccc(OCC(=O)Nc3cc(C)on3)cc2c1 | 11.7µM* | 3.8% | ? | -1.3%
CC(C)Cn1c(SCC(=O)N2CCc3ccccc3C2)nc(O)cc1=O | / | 1.7% | / | -3.5%
C#CCOCCOCCOCCNc1nc(N2CCN(C(=O)[C@H]([C@@H](C)CC)n3cc([C@@H](N)CC(C)C)nn3)CC2)nc(N2CCN(C(=O)[C@H](Cc3cc4ccccc4[nH]3)n3cc([C@@H](N)C(C)CC)nn3)CC2)n1 (stereo not given in full) | 4.65µM* | -2.8% | 1.17µM* | /
C#CCOCCOCCOCCNc1nc(N2CCN(C(=O)[C@H](Cc3ccc(O)cc3)n3cc([C@@H](N)C(C)CC)nn3)CC2)nc(N2CCN(C(=O)[C@H](Cc3cc4ccccc4[nH]3)n3cc([C@@H](N)Cc4ccc(O)cc4)nn3)CC2)n1 (stereo not given in full) | 10.4µM* | -0.1% | ? | /
CCCNCC1C(Oc2ccc(Cl)cc2Cl)C(=O)N1c1cccc(C)c1C (stereo not given) | ? | -13.1% | -6.6% | -9.7%
CCn1c(Sc2nc(C)nc3scc(-c4cccs4)c23)n[nH]c1=O | ? | -24.9% | 7.38µM* | -4.6%
CCOC(=O)N1CCN(C(=O)Cn2nc(-c3ccc(Cl)cc3)ccc2=O)CC1 | 49.4% | 9.3% | -10.4% | 7.3%
O=C(CSc1nnc(CNC(=O)C23CC4CC(CC(C4)C2)C3)n1-c1ccccc1)Nc1ccc(F)cc1 | ? | -2.6% | ? | -17.5%
COc1ccc(C(=O)Oc2cccc(Nc3ncnc4ccccc34)c2)cc1OC | 11.9% | -14.9% | 2.33µM* | -23.3%
CCOc1ccc2nc(SCC(=O)N3c4ccccc4Sc4ccccc43)c(C#N)cc2c1 | 10.4µM* | -7.0% | ? | 3.6%
